# From ChEMBL document CHEMBL3988442, “University of Dundee, Small-Polar-MMV Screening Library” (2021)
# The whole screen tested about 69,000 compounds, of which about 1,000 (1.4%) showed an effect of 50% or more. The entries come from a sample that favours strong results as a whole.
# System: Leishmania donovani
# Experiment: Leishmania intramacrophage assay
# Assay type: functional, organism-based
# Set-up: scale not given: in the data most compounds retested in dose-response had high values
compound,measurement,setting,value
Cc1cccc(S(=O)(=O)N2CCC3(CC2)CC(N(C)C)CO3)c1 (stereo not given),Percent Effect,"30.3 µM, […]",50.39%
CN(C)C1COC2(CCN(S(=O)(=O)c3ccc(F)cc3)CC2)C1.O=C(O)C(F)(F)F (stereo not given),Percent Effect,"30.3 µM, […]",52.86%
COC1COC2(CCN(S(=O)(=O)c3ccc(F)cc3)CC2)C1 (stereo not given),Percent Effect,"30.3 µM, […]",5.953%
CCOC1COC2(CCN(S(=O)(=O)c3cccc(C)c3)CC2)C1 (stereo not given),Percent Effect,"30.3 µM, […]",23.7%
CCOC1COC2(CCN(S(=O)(=O)c3ccc(F)cc3)CC2)C1 (stereo not given),Percent Effect,"30.3 µM, […]",12.78%
CCOC1COC2(CCN(S(=O)(=O)c3cccc(F)c3)CC2)C1 (stereo not given),Percent Effect,"30 µM, 30.03 µM",-15.08%
CC(Oc1ccccc1C#N)C(=O)NC1CC1 (stereo not given),Percent Effect,"30.3 µM, […]",8.957%
Cc1cnn(C2CN(c3nc(C)cc(N(C)C)n3)C2)c1,Percent Effect,"30.3 µM, […]",24.16%
CN(Cc1noc2c1CCCC2)C(=O)CN1C(=O)COc2ccccc21,Percent Effect,"30.3 µM, […]",18.25%
CN(CCc1noc(C2CC2)n1)C(=O)CN1C(=O)COc2ccccc21,Percent Effect,"30.3 µM, […]",99.57%
CC1CCN(CC(=O)N(C)CCc2noc(C3CC3)n2)C1=O (stereo not given),Percent Effect,"30.3 µM, […]",26.42%
CC(C)Oc1ncccc1CNC(=O)c1ccccn1,Percent Effect,"30.3 µM, […]",-8.458%
CN(Cc1ccc(F)c(F)c1)Cc1cc2c(cc1Br)OCCO2,Percent Effect,"30.3 µM, […]",17.19%
c1coc(CNCC2Cn3nncc3CO2)c1 (stereo not given),Percent Effect,"30.3 µM, […]",55.14%
c1cc(CNCC2Cn3nncc3CO2)ccn1 (stereo not given),Percent Effect,"30.3 µM, […]",1.96%
Cc1ccc(CNCC2Cn3nncc3CO2)o1 (stereo not given),Percent Effect,"30.3 µM, […]",8.133%
CCNc1ccnc(NCC2(N(C)C)CCOCC2)n1,Percent Effect,"30.3 µM, […]",31.76%
CCc1ncc(C(=O)N2CC(Oc3ccccc3Cl)C2)cn1,Percent Effect,"30.3 µM, […]",18.16%
COCCN1C[C@H]2CCN(C(=O)c3cc(C)on3)CC[C@H]2S1(=O)=O,Percent Effect,"30.3 µM, […]",-11.97%
Cc1ccc(CNC(=O)NCc2csc(C)n2)cn1,Percent Effect,"30 µM, 30.03 µM",22.66%
Cc1nnc2n1CCN(CCCS(=O)(=O)c1ccccc1)C2,Percent Effect,"30.3 µM, […]",27.12%
CN(C)c1ncnc2c1CCN(CC1CCOCC1)CC2.O=C(O)C(F)(F)F,Percent Effect,"30.3 µM, […]",3.553%
CCN(CC)c1ncnc2c1CCN(CC1CCOCC1)CC2.O=C(O)C(F)(F)F,Percent Effect,"30.3 µM, […]",50.25%
CCN(C)c1ncnc2c1CCN(CC1CCOC1)CC2.O=C(O)C(F)(F)F (stereo not given),Percent Effect,"30.3 µM, […]",-1.105%
Cc1ccc(CN2CCn3c(CNS(C)(=O)=O)nnc3C2)s1,Percent Effect,"30.3 µM, […]",21.51%
COc1cc(OC)nc(N2CCC3(CC2)OCCCC3O)n1 (stereo not given),Percent Effect,"30.3 µM, […]",12.31%
c1cc(-c2ccc(CN3CCCC4(CCNC4)C3)s2)[nH]n1 (stereo not given),Percent Effect,"30.3 µM, […]",24.83%
Fc1cnccc1CN1CCCC2(CCN(c3ncccn3)CC2)C1.O=C(O)C(F)(F)F,Percent Effect,"30.3 µM, […]",6.498%
CC(NCCN1CCC(N(C)C)CC1)c1ccc(F)cc1N(C)C (stereo not given),Percent Effect,"30.3 µM, […]",15.55%
Cc1cc(Br)cnc1NCCN1CCC(N(C)C)CC1,Percent Effect,"30.3 µM, […]",96.65%
CC(NCCN1CCC(N(C)C)CC1)c1ccc(Cl)s1 (stereo not given),Percent Effect,"30.3 µM, […]",43.03%
Cc1cc(C(C)NCCN2CCC(N(C)C)CC2)c(C)s1 (stereo not given),Percent Effect,"30.3 µM, […]",59.42%
COC1CCN(CCNc2ncc(Br)cc2C)CC1,Percent Effect,"30.3 µM, […]",-8.998%
CC(=O)N1CCN(CCNc2ncc(Br)cc2C)CC1,Percent Effect,"30.3 µM, […]",1.457%
COCCN1CCN(Cc2c(C3CCNCC3)[nH]c3ncccc23)CC1.Cl,Percent Effect,"30.3 µM, […]",15.04%
Cn1cc(CN2CCc3onc(C(=O)Nc4cccnc4)c3C2)cn1,Percent Effect,"30.3 µM, […]",24.89%
CC(C)(C)C(=O)N1CCC(c2cnc(-c3cn[nH]c3)cn2)CC1,Percent Effect,"30.3 µM, […]",-18.54%
COc1ccc(Cl)cc1CS(=O)(=O)Cc1nc(C)no1,Percent Effect,"30.3 µM, […]",60.61%
COc1ccc(Cl)cc1CS(=O)(=O)Cc1nc(C2CC2)no1,Percent Effect,"30.3 µM, […]",28.37%
COc1ccc(Cl)cc1CS(=O)(=O)Cc1noc(C)n1,Percent Effect,"30.3 µM, […]",34.45%
O=C(NCCN1CCOCC1)c1cc(-c2ccccc2Cl)[nH]n1,Percent Effect,"30.3 µM, […]",-6.582%
CC(C)c1noc(CN2CCN(C(=O)c3ccncc3F)CC2)n1,Percent Effect,30 µM,25.95%
O=C1C(N2CCN(c3ccc(O)cc3)CC2)CCN1C1CCOCC1 (stereo not given),Percent Effect,"30.3 µM, […]",-7.233%
O=C(Nc1ccc(CC(=O)N2CCSCC2)cc1)NC1CC1,Percent Effect,"30.3 µM, […]",50.93%
O=C(Nc1ccc(CC(=O)N2CCCC2)cc1)NC1CC1,Percent Effect,"30.3 µM, […]",15.08%
O=C(Nc1ccc(CC(=O)N2CCSCC2)cc1)NC1CCCC1,Percent Effect,"30.3 µM, […]",-9.117%
O=C1[C@H]2CC[C@H](CN(C3CSCCSC3)C2)N1Cc1cscn1,Percent Effect,"30 µM, 30.03 µM",-11.37%
Cn1cc(N2CC3(CCN(Cc4nccn4C)C3)CC2=O)cn1.O=C(O)C(F)(F)F (stereo not given),Percent Effect,"30.3 µM, […]",58.91%
CN1CC(=O)N(c2cnn(C)c2)CC12CCN(Cc1nccn1C)C2.O=C(O)C(F)(F)F.O=C(O)C(F)(F)F (stereo not given),Percent Effect,"30 µM, 30.03 µM",3.871%
Cc1ccc(N2CC3(CCN(Cc4nccn4C)C3)CC2=O)s1.O=C(O)C(F)(F)F (stereo not given),Percent Effect,"30.3 µM, […]",55.03%
Cn1ccc(CN2CCCC23CCN(Cc2nccn2C)CC3)n1.O=C(O)C(F)(F)F.O=C(O)C(F)(F)F,Percent Effect,"30.3 µM, […]",27.16%
Cn1ccnc1CN1CCC2(CC(=O)N(c3ccsc3)C2)C1.O=C(O)C(F)(F)F (stereo not given),Percent Effect,"30.3 µM, […]",19.56%
CN(C)CCN1CCCC12CCN(Cc1nccn1C)CC2.O=C(O)C(F)(F)F.O=C(O)C(F)(F)F.O=C(O)C(F)(F)F,Percent Effect,"30.3 µM, […]",52.43%
Cn1cc(CN2CCCC23CCN(Cc2nccn2C)CC3)cn1.O=C(O)C(F)(F)F.O=C(O)C(F)(F)F,Percent Effect,"30.3 µM, […]",22.67%
Cc1ccccc1N1CC2(CCN(Cc3nccn3C)C2)CC1=O.O=C(O)C(F)(F)F (stereo not given),Percent Effect,"30.3 µM, […]",-1.583%
Cc1cccc(N2CC3(CCN(Cc4nccn4C)C3)CC2=O)c1.O=C(O)C(F)(F)F (stereo not given),Percent Effect,"30.3 µM, […]",24.22%
OC(COCc1ccccc1Cl)CN1CCC(c2ccn[nH]2)CC1 (stereo not given),Percent Effect,30 µM,17.67%
O=C(Cc1csc(-c2ccsc2)n1)N1CCN(c2cnccn2)CC1,Percent Effect,30 µM,8.045%
Cc1cc(C(=O)N2CCn3cc(CN(C)C)nc3C2)no1,Percent Effect,"30.3 µM, […]",18.85%
CC(O)CN1CCN(C(=O)c2ccn(-c3ccc(F)cc3)n2)CC1 (stereo not given),Percent Effect,"30.3 µM, […]",-32.18%
Cn1ccc(C(=O)N2CCC(Cc3cnc4[nH]ccc4c3)CC2)n1,Percent Effect,"30 µM, 30.03 µM",27.84%
CO[C@@H]1CC[C@@H](N(C)C(=O)COc2ccc(F)cc2)[C@H]1O,Percent Effect,"30 µM, 30.03 µM",-20.57%
Cc1ccc(C)c(Oc2cc(-n3nc(C)c(C#N)c3N)nc(C)n2)c1,Percent Effect,"30.3 µM, […]",6.945%
CCc1nn(-c2cc(Oc3cc(C)ccc3C)ncn2)c(N)c1C#N,Percent Effect,"30.3 µM, […]",55.59%
CCc1nn(-c2cc(Oc3cc(C)ccc3C)nc(C)n2)c(N)c1C#N,Percent Effect,"30.3 µM, […]",18.36%
NCC(=O)N1CCCC(O)(CN2CCN(c3ccccc3)CC2)CC1 (stereo not given),Percent Effect,"30.3 µM, […]",24.84%
CS(=O)(=O)CCN1CCN(c2ccc(Cl)cn2)CC1,Percent Effect,"30.3 µM, […]",0.04205%
Clc1ccc(N2CCN(CCCN3CCCCC3)CC2)nc1,Percent Effect,"30.3 µM, […]",68.75%
Cc1nc(CNC(=O)N2CCN(c3ccc(Cl)cn3)CC2)no1,Percent Effect,"30.3 µM, […]",-6.718%
Cc1nc(CN2CCN(c3ccc(Cl)cn3)CC2)no1,Percent Effect,"30.3 µM, […]",51.54%
CSCCCN1CCN(c2ccc(Cl)cn2)CC1,Percent Effect,"30.3 µM, […]",30.03%
Cc1nc(CN2CCN(Cc3nccn3C)CC2)no1,Percent Effect,"30 µM, 30.03 µM",11.72%
O=C(NCCNc1ccc(C(F)(F)F)cn1)c1ccc(Br)cc1F,Percent Effect,"30 µM, 30.03 µM",-32.97%
CN(Cc1cn[nH]c1-c1ccc(F)cc1)C(=O)CCC1CC1,Percent Effect,"30.3 µM, […]",-4.143%
CCn1cc(CN2CCC(C3CCN(C)CC3)CC2)cc1C#N,Percent Effect,"30.3 µM, […]",8.451%
COc1ccc(/C=C/CN2CCCC3(C2)CN(C)C(=O)O3)cc1 (stereo not given),Percent Effect,"30.3 µM, […]",14.77%
COC[C@@]12CC[C@@H](N3CCOCC3)C[C@H]1CCN(c1cc(C)ccn1)C2,Percent Effect,"30.3 µM, […]",28.55%
CC(C)Cn1nc(-c2ccc(C(=O)O)cc2)cc1-c1ccc(F)cc1,Percent Effect,"30.3 µM, […]",41.19%
CCC(O)Cn1nc(-c2ccc(C(=O)O)cc2)cc1-c1cccc(F)c1 (stereo not given),Percent Effect,"30.3 µM, […]",29.44%
CCC(O)Cn1nc(-c2ccc(C(=O)O)cc2)cc1-c1ccc(F)cc1 (stereo not given),Percent Effect,"30.3 µM, […]",61.24%
Fc1cccc(N2CCc3ncnc(C4CC4)c3CC2)c1,Percent Effect,"30.3 µM, […]",15.99%
COCCCN1C(=O)CC[C@H]2CN(Cc3cc4ccccc4o3)CC[C@H]21,Percent Effect,"30.3 µM, […]",10.23%
CCN1CCC(NC(=O)NC2CCOc3ccc(Br)cc32)CC1 (stereo not given),Percent Effect,"30.3 µM, […]",1.839%
c1ccc(C2CN(C3CC3)CC3(CCN(Cc4ncc[nH]4)CC3)C2)cc1 (stereo not given),Percent Effect,"30.3 µM, […]",51.92%
CCN1CC(c2ccccc2)CC2(CCN(Cc3ncc[nH]3)CC2)C1 (stereo not given),Percent Effect,"30.3 µM, […]",35.04%
CN1CC(c2ccccc2)CC2(CCN(Cc3ncc[nH]3)CC2)C1 (stereo not given),Percent Effect,"30.3 µM, […]",16.63%
Cc1ccc(F)c(OC2(C(=O)O)CCN(C(=O)C3CCCC3)CC2)c1,Percent Effect,"30.3 µM, […]",24.64%
CCOC(C)c1nc(CN2CCN(Cc3cccnc3)CC2)cs1 (stereo not given),Percent Effect,"30.3 µM, […]",14.45%
Cc1nc(CN2C[C@@H]3CN(c4ncc(F)cn4)C[C@@H]3C2=O)cs1.O=C(O)C(F)(F)F,Percent Effect,"30.3 µM, […]",0.4282%
CN1CCC(N(CCc2ccccc2)C(=O)c2ccc(CO)cc2)CC1,Percent Effect,"30.3 µM, […]",30.31%
CN1CCC(N(CCc2ccccc2)C(=O)c2ccoc2)CC1,Percent Effect,"30.3 µM, […]",23.03%
CN1CCC(N(CCc2ccccc2)C(=O)c2cc[nH]c2)CC1,Percent Effect,"30.3 µM, […]",69.36%
C[C@H]1C(=O)NC[C@H]2CN(Cc3cccc(F)c3)C[C@H]21.O=C(O)C(F)(F)F,Percent Effect,"30.3 µM, […]",4.969%
Cc1cc(CN(C)C(=O)C2CCCN(C(N)=O)C2)no1 (stereo not given),Percent Effect,"30.3 µM, […]",-0.7168%
COc1cccc(CNc2cnn(C)c(=O)c2Cl)c1,Percent Effect,"30 µM, 30.03 µM",34.79%
Cn1ncc(NCc2cccc(F)c2)c(Cl)c1=O,Percent Effect,30 µM,13.08%
COc1ccc(CNc2cnn(C)c(=O)c2Cl)cc1,Percent Effect,30 µM,56.65%
Cn1ncc(NCc2cc(F)cc(F)c2)c(Cl)c1=O,Percent Effect,"30 µM, 30.03 µM",2.406%
CC(C)OCc1cccc(CNc2cnn(C)c(=O)c2Cl)c1,Percent Effect,30 µM,21.9%
Cn1ncc(NCc2cccc(COC(C)(C)C)c2)c(Cl)c1=O,Percent Effect,"30 µM, 30.03 µM",51.11%
